Compounds with a hit are over-represented: about 10% of the library has one in this group of screens.
G9a block – blocks human histone lysine methyltransferase G9a; G9a H3K9 monomethylation, AlphaScreen, 2 h; AID 504332; actives 8.8% (n = 350,000); Q96KQ7; Potency, µM (highest dose often 102 µM), without a hit: top-dose activity, negative = inhibition, usual class: inhibitors; note: % is set by controls: 0 for no effect and ±100 for the full control effect; nearly all actives have a fitted effect of over 75% in size
Target sequence (Q96KQ7 913-1193 limits assumed): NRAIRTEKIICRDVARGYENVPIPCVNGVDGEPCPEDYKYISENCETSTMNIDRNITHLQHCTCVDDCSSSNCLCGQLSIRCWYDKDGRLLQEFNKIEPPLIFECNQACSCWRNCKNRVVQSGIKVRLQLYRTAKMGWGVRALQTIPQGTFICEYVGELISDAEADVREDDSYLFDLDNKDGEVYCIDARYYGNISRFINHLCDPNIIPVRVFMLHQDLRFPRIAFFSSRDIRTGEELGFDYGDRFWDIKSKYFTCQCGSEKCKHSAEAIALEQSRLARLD
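Quantitative HTS format: methyltransferase activity on a biotin-tagged H3K9 peptide is measured by AlphaScreen, using a rabbit anti-monomethyl-H3K9 antibody with streptavidin donor and anti-IgG acceptor beads. Final levels are 20 nM enzyme, 500 nM peptide, 20 uM SAM; 2 h RT.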
HP1b chromo inh – inhibitors of HP1-beta chromodomain binding to methylated histone tails | P83916 | AlphaScreen HP1-beta / biotin-H3K9me3 peptide binding | Potency, µM (doses to about 114 µM), for inactives: at the top dose activity change, negative = inhibition, usual class: inhibitors | actives 0.56% (n = 390,000); note: nearly all actives have a fitted effect of over 70% in size
Target sequence (P83916 whole entry, looked up): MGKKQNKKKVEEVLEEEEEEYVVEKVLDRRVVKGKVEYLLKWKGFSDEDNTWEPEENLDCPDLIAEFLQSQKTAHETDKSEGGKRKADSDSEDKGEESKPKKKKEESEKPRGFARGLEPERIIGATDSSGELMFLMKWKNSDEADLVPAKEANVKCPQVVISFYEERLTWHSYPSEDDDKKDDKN
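HP1-beta protein (50 nM final) preincubated 30 min at room temperature with biotinylated H3(1-18)K9me3 peptide (50 nM) in PBS pH 7.4, 0.01% Tween-20, then compound added for 30 min. AlphaScreen streptavidin donor/nickel chelate acceptor beads (10 ug/mL final), 30 min dark, luminescence read.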
GLS inh – glutaminase GLS (human) inhibition. O94925. GLS enzymatic activity, qHTS titration. Potency, µM (top dose mostly 45.5 µM), without a hit: at the highest dose activity change, negative = inhibition, actives largely listed as inhibitors. actives 0.21% (n = 410,000). AID 624170; note: % is set by controls: 0 for no effect and ±100 for the full control effect
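hKGA in 45 mM KH2PO4 pH 8.2, 0.02% Tween-20 with pin-transferred compounds; 1 mM L-glutamine (stock) plus glutamate oxidase/HRP/Amplex Red coupling added. Fluorescence read initially and after 30 min at RT.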
JMJD2A Tudor – blocks the human JMJD2A Tudor domain; O75164; AlphaScreen JMJD2A-Tudor / H3K4me3 peptide binding; Potency, µM (highest dose often 114 µM), without a hit: at the top dose activity change, negative = inhibition, actives largely listed as inhibitors; actives 4.4% (n = 390,000); AID 504339; note: % is set by controls: 0 for no effect and ±100 for the full control effect; nearly all actives have a fitted effect of over 50% in size
BAZ2B block – inhibitors of human BAZ2B bromodomain. actives 4.4% (n = 360,000). AID 504333. AlphaScreen BAZ2B-H3K14Ac peptide displacement. Q9UIF8. Potency, µM (highest dose often 114 µM), without a hit: top-dose activity change, negative = inhibition, actives largely listed as inhibitors; note: % is set by controls: 0 for no effect and ±100 for the full control effect; nearly all actives have a fitted effect of over 60% in size
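BAZ2B 50 nM plus b-H3(5-23)K14Ac 50 nM, PBS pH 7.4/0.01% Tween-20, 30 min RT; compound added (max 110 uM), 30 min RT; streptavidin donor/Ni-chelate acceptor beads 10 ug/mL final, 20 min dark; AlphaScreen read.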
Numbers without * were called inactive; ? = inconclusive; · = no result shown; ! = a repeat was not active; [ ] = dose if it differs, or a comment. Calls come from the whole dose curve; as a rule, active = well fitted curve in the direction sought with a large enough effect; inconclusive = small, poorly fitted or top-dose-only effect, or another doubt; inactive = no such curve, though single readings can be large; an effect the other way counts as inactive or inconclusive. Potency is the fitted concentration of half-maximal effect.

SMILES | G9a block | HP1b chromo inh | GLS inh | JMJD2A Tudor | BAZ2B block
CCC(C)N1C(=O)NC(=O)C2(Cc3cc(C)ccc3N(C)C2)C1=O (centres undefined) | ? | 50.0% | -1.3% | -12.6%[57.1 µM] | ·
CC(C)=CCC/C(C)=C/CN(CC(C)O)CC(C)O (centres undefined) | 10µM* | ? | -4.7% | 3.16µM* | -3.8%
CN=C(SCc1ccccc1)c1c(O)n(C)c(=O)n(C)c1=O | 6.2% | 32.7% | 8.7% | -14.3% | -10.5%
CN(C)c1ccc(/C=C/C=C2/C(=O)NC(=O)N(c3ccccc3)C2=O)cc1 | 15.8µM* | 15.8µM* | -3.2% | ? | 12.6µM*
Cc1cccc(-c2nc(CN3C(=O)CN=C(c4ccccc4)c4ccccc43)c(C)o2)c1 | ? | -21.0% | 18.3% | ? | 22.4µM*
Cn1c(O)c(C=NCCCN2CCCC2=O)c(=O)n(C)c1=O | 0.9% | 1.1% | 3.9% | -8.2% | 4.8%
CC(C)C[C@H]1C(=O)N2CCC[C@H]2[C@]2(O)O[C@](NC(=O)[C@@H]3C=C4c5cccc6[nH]cc(c56)C[C@H]4N(C)C3)(C(C)C)C(=O)N12 | 6.31µM* | -14.4% | -2.1% | 50.1µM* | -33.9%
Cc1c2cnn(CC(=O)N3CCC4(CC3)OCCO4)c(=O)c2c(C)n1Cc1ccccc1Cl | -9.9% | 19.9% | -11.6% | -27.1% | -22.3%
CC1(c2ccc(Cl)cc2Cl)OCC(Cn2cncn2)O1 (centres undefined) | ? | -2.5% | 2.3% | -15.5% | 70.8µM*
CNCC[C@H](Oc1cccc2ccccc12)c1cccs1 | 7.3%[59 µM] | 23.0% | -1.8% | -15.8% | -28.9%
COc1ccc(CC(C)NC2CCCCCC2)cc1 (centres undefined) | -25.5% | 22.6% | -6.0% | -8.3% | -6.9%
CCOC(=O)c1ncn2c1CN(C)C(=O)c1c(I)cccc1-2 | · | · | 0.7% | · | ·
COC(=O)C1=C(c2cc3ccccc3o2)C[C@@H]2CC[C@H]1N2C(=O)NC(C)C | · | 52.2% | 1.9% | 39.8µM* | ·
CC(C)(C)n1cccc1/C=C1\C(=O)NC(=O)N(c2ccccc2)C1=O | ? | 31.0% | 10.8% | -24.3% | -9.8%
O=C1C(=O)N(c2ccccc2)P(=O)(N(CCCl)CCCl)N1c1ccccc1 | · | -4.4% | -7.6% | -11.0% | ·
C=CCN1C(=O)/C(=C/c2ccc(Br)s2)C(=O)NC1=S | 3.16µM* | -13.4% | -8.2% | 44.7µM* | 56.2µM*
Cc1ccsc1C(=O)C1CCCN(Cc2cnn(C)c2)C1 (centres undefined) | ? | -12.3% | -20.1% | -14.9% | -2.6%
COc1cc(N)ccc1Cc1ccc(N)cc1OC | -20.5%[59 µM] | -13.8% | -2.9% | 79.4µM* | ·
Cc1nc2ccccc2n1C1CCN(Cc2nnnn2CCc2ccccc2)CC1 | 50.1µM* | 11.3% | -4.7% | ? | ?
O=C(Cc1ccccc1)N1CCN(Cc2cccnc2)CC1 | 6.31µM* | -44.9% | 0.3% | 4.47µM* | 31.6µM*
COc1ccc(C(c2nnnn2Cc2ccccc2)N2CCC(n3c(=O)[nH]c4ccccc43)CC2)cc1 (centres undefined) | · | · | 0.3% | · | ·
CN1C(=O)/C(=C/C=C/c2ccco2)C(=O)NC1=S | 2.82µM* | 11.2µM* | · | ? | 31.6µM*
C=CCN(CC#CCOc1ccccc1OC)CC=C | 17.8µM* | · | · | · | 50.1µM*
O=C(c1cccnc1)c1cc2ccccc2[nH]1 | -4.7%[59 µM] | 34.8% | -0.4% | 1.4% | 0.9%
CCOc1cc2c(cc1OCC)-n1cccc1C(c1c(O)cccc1OC)NC2 (centres undefined) | -12.3%[2.33 µM] | -22.6% | 19.3% | 50.1µM* | 44.7µM*
COc1ccc(CN2C(=O)CC(=O)NC2=O)cc1 | -14.7% | 27.5% | 0.2% | -4.6% | 0.0%
CC(=NCCCN1CCCCC1)c1c(O)n(Cc2ccccc2)c(=O)[nH]c1=O | -5.1%[12.7 µM] | 35.5% | -9.4% | -17.0% | -5.2%

Compound activity from PubChem BioAssay.
